Assay results reported in the supplement of paper PMC6555819.

How the values were obtained:
Assay in all cases: PBM binding z-score (relative to random genomic background probes); higher = stronger binding; sequences stand for … in GC…GCGATTGACAGCGTAGAATGAAGG
[1] = system: FXR:RXRa (NR concentration 270 nM, RXRa partner concentration 90 nM)
Method in brief: (§1)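 Scanned fluorescence from custom Agilent 4×180K protein-binding microarrays was regression-normalized. Binding z-scores use random background probes as reference. Ligand-free nuclear receptor dimers were incubated on the arrays for 1 h and detected with antibodies against each partner (one per run).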

[2] = system: LXRa:RXRa (NR concentration 270 nM, RXRa partner concentration 90 nM)
Method in brief: as §1

[3] = system: LXRa homodimer (NR concentration 270 nM)
Method in brief: as §1

[4] = system: LXRb:RXRa (NR concentration 270 nM, RXRa partner concentration 90 nM)
Method in brief: as §1

[5] = system: LXRb homodimer (NR concentration 270 nM)
Method in brief: as §1

[6] = system: PPARa:RXRa (NR concentration 270 nM, RXRa partner concentration 90 nM)
Method in brief: as §1

[7] = system: PPARg:RXRa (NR concentration 180 nM, RXRa partner concentration 90 nM)
Method in brief: as §1

[8] = system: PPARg:RXRa 270nM:90nM, anti-RXR (NR concentration 270 nM, RXRa partner concentration 90 nM)
Method in brief: as §1

[9] = system: PPARg:RXRa 30nM:10nM, anti-RXR (NR concentration 30 nM, RXRa partner concentration 10 nM)
Method in brief: as §1

[10] = system: PPARg:RXRa 90nM:30nM, anti-RXR (NR concentration 90 nM, RXRa partner concentration 30 nM)
Method in brief: as §1

[11] = system: PPARg:RXRa DBDmut IVT, anti-RXR (DBD mutation: RXRa K156A/R161A, NR concentration 270 nM, RXRa partner concentration 90 nM)
Method in brief: as §1

[12] = system: PPARg:RXRa IVT, anti-PPARg (NR concentration 270 nM, RXRa partner concentration 90 nM)
Method in brief: as §1

[13] = system: PPARg DBDmut:RXRa IVT, anti-PPARg (DBD mutation: PPARg1 K132A/R137A, NR concentration 270 nM, RXRa partner concentration 90 nM)
Method in brief: as §1

[14] = system: PPARg DBDmut IVT, anti-PPARg (DBD mutation: PPARg1 K132A/R137A, NR concentration 270 nM)
Method in brief: as §1

[15] = system: PPARg homodimer (NR concentration 180 nM)
Method in brief: as §1

[16] = system: PXR:RXRa (NR concentration 270 nM, RXRa partner concentration 90 nM)
Method in brief: as §1

[17] = system: PXR homodimer (NR concentration 270 nM)
Method in brief: as §1

[18] = system: RARa:RXR (NR concentration 270 nM, RXRa partner concentration 90 nM)
Method in brief: as §1

[19] = system: RARa homodimer (NR concentration 270 nM)
Method in brief: as §1

[20] = system: RARb:RXRa (NR concentration 270 nM, RXRa partner concentration 90 nM)
Method in brief: as §1

| Sequence | PBM binding z-score [1] | PBM binding z-score [2] | PBM binding z-score [3] | PBM binding z-score [4] | PBM binding z-score [5] | PBM binding z-score [6] | PBM binding z-score [7] | PBM binding z-score [8] | PBM binding z-score [9] | PBM binding z-score [10] | PBM binding z-score [11] | PBM binding z-score [12] | PBM binding z-score [13] | PBM binding z-score [14] | PBM binding z-score [15] | PBM binding z-score [16] | PBM binding z-score [17] | PBM binding z-score [18] | PBM binding z-score [19] | PBM binding z-score [20] |
| --- | --- | --- | --- | --- | --- | --- | --- | --- | --- | --- | --- | --- | --- | --- | --- | --- | --- | --- | --- | --- |
| TCTAGCAGGCCAGAGTGTCACTCAAGAGGTACGG | -0.276 | -0.311 | -1.03 | -0.712 | -1.41 | 0.336 | 0.89 | 1.81 | 1.93 | 1.97 | 0.735 | 0.187 | -0.515 | -1.96 | -0.804 | -0.229 | -0.833 | 0.142 | -1.77 | 0.361 |
| TAGCCTAGGTCATTGGGCCAGTTTAGTACGCATC | 4.25 | 3.21 | 0.757 | 2.35 | 0.194 | 3.88 | 3.49 | 3.27 | 0.719 | 2.06 | 2.53 | 3.45 | -0.6 | 0.202 | 0.893 | 1.71 | -0.11 | 2.11 | -0.422 | 3.52 |
| CGTCCACGGTCAATGCTAGGTCAGTGAAAGCATT | 0.638 | 1.1 | 0.946 | 0.337 | -0.956 | 0.778 | -0.0965 | 0.186 | -0.646 | -0.669 | 0.573 | 1.02 | -0.899 | -1.45 | 0.415 | 0.201 | -0.388 | 1.17 | -0.504 | 3.16 |
| CCTAGCAGGCCAGGGTGACTCAAGCATTTCGCTT | -0.306 | -0.411 | -0.589 | -0.526 | -1.43 | 0.023 | -0.26 | -0.0399 | -0.987 | -0.126 | 0.555 | 0.0938 | -1.83 | -1.19 | -0.646 | -0.537 | -0.777 | -0.0885 | -0.299 | 0.148 |
| TCATATAGGTAAATGCTAGGTGAAAGTACGATCT | 1.24 | 0.992 | 0.296 | 0.731 | 0.0256 | 1.6 | 1.69 | 2.52 | 3.66 | 3.19 | 3.93 | 3.03 | 1.24 | 1.57 | 0.891 | 0.968 | 0.678 | 1.38 | 1.13 | 0.64 |
| CGAACTAGGTCACGGACAGTGAATCTCCGCACGC | 4.87 | 3.34 | 0.231 | 2.64 | -0.137 | 5.68 | 9.36 | 7.68 | 5.94 | 7.84 | 8.66 | 9.1 | 8.25 | 6.07 | 4.94 | 2.4 | -0.165 | 3.61 | 1.22 | 4.35 |
| CTACCAAGGTGATCAAGGTCGTTGATTACTATTC | 0.873 | 0.837 | 0.0949 | 1.29 | -0.12 | 1.65 | 0.258 | 0.508 | -0.15 | 0.529 | 1.11 | 1.31 | 0.364 | -0.201 | 0.492 | 2.22 | 1.77 | 1.33 | 0.0994 | 1.32 |
